# Screening data: PubChem BioAssay, several laboratories
# In the library only some 3% were active in any assay of this set; here they are far more common.
# HIF-2a block: blocks HIF-2a reporter activity | 360,000 compounds, 0.72% hits | AID 624352 | inhibition, % at 18.8 µM | 786-0 RCC cells HIF-2a reporter, luciferase luminescence, overnight;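 active = inhibition of the luminescence signal of 40% or more relative to plate controls, in a single-dose primary screen at 18.75 µM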
# MITF TRPM1 inh: MITF TRPM1 promoter inhibition in SK-MEL-5 cells; 330,000 compounds, 0.83% hits; SK-MEL-5 TRPM1 promoter luciferase, 24 h; inhibition, % at 12.5 µM; AID 488899;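 active = mean inhibition across replicates of 60% or more, whatever share of single replicates reaches that level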
# Peg3 prom inh: reduces Peg3 promoter-driven luciferase expression in HeLa. AID 588405. inhibition, % at 20 µM. HeLa PEG-Prom luciferase reporter, luminescence, overnight. 360,000 compounds, 1.7% hits;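 active = inhibition of at least 50% at 20 µM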
# CF NFkB inh: inhibitors of cystic fibrosis induced NF-kB. 360,000 compounds, 0.86% hits. inhibition, % at 5 µM. KKLEB NF-kB-GFP reporter, PAF-induced, GFP fluorescence overnight. AID 588850;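 active = at least 50% inhibition at 5 µM, scaled per plate between neutral and stimulator controls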;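 also: PAF is a Pseudomonas aeruginosa culture filtrate used as stimulus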
# KKLEB tox: reduces viability of KKLEB cystic fibrosis airway cells; activity change (cytotoxicity), % at 5 µM; KKLEB CF airway cells viability, ATPlite luminescence, overnight; hits give low values; cells stimulated with P. aeruginosa culture filtrate; 360,000 compounds, 0.36% hits; AID 602141;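 active = corrected activity change at or below -50% at 5 µM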
# ABHD5-PLIN5 inh: blocks binding of human ABHD5 to perilipin-5 | Split G. princeps luciferase complementation, luminescence, 4 h | inhibition, % at 4 µM | 360,000 compounds, 0.78% hits;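 active = inhibition above the mean inhibition across every tested compound plus 3 SD, cut at about 22% in these data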
# Target sequence (Q00G26 whole entry, looked up): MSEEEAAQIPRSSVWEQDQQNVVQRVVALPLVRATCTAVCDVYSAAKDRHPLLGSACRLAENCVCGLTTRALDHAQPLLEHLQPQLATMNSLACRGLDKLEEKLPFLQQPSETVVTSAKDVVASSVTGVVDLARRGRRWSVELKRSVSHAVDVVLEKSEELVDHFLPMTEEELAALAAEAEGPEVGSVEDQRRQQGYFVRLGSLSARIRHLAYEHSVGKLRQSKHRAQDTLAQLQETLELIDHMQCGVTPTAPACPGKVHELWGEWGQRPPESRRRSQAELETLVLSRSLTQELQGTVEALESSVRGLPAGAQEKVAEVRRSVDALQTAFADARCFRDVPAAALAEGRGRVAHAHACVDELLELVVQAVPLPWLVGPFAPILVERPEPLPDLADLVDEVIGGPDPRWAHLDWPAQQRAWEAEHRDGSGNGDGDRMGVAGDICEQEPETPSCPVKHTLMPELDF
# Target sequence (Q8WTS1 whole entry, looked up): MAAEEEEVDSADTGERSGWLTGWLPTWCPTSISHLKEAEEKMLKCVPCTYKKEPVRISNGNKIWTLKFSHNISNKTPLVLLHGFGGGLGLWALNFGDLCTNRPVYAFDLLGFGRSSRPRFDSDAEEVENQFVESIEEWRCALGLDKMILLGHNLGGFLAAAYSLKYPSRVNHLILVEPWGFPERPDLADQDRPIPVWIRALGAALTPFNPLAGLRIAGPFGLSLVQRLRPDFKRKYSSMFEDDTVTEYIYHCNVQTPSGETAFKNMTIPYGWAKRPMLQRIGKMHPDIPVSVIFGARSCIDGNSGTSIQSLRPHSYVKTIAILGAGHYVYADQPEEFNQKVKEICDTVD
# CF NFkB conf: CF NF-kB inhibition confirmation, single concentration; shares compounds with CF NFkB inh; KKLEB CF airway cells, PAF-induced NF-kB-GFP fluorescence, overnight; inhibition, % at 5 µM; 1,300 compounds, 64% hits; AID 602472; in the data active = inhibition above about 40%;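 also: stimulus PAF is a Pseudomonas aeruginosa filtrate and not platelet activating factor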
# ABHD5-PLIN5 conf: confirmation of human ABHD5-PLIN5 interaction inhibitors | shares compounds with ABHD5-PLIN5 inh | biochemical ABHD5-PLIN5 interaction, luminescence | inhibition, % at 4 µM | 2,200 compounds, 67% hits; in the data active = inhibition above about 23%
# HNF4 split-luc: counter-screen for ABHD5-PLIN5 inhibitors: HNF4 split-luciferase. 2,200 compounds, 77% hits. HNF4 dimerization, luminescence, biochemical. shares compounds with ABHD5-PLIN5 inh. inhibition, % at 4 µM;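 active = mean inhibition across replicate wells exceeding the computed hit threshold, cut at about 13% in these data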;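 also: light from luciferase halves that rejoin when HNF4 fusion proteins dimerize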
# Mdm2-MdmX confirm: Mdm2/MdmX (human) interaction inhibition, confirmed. shares compounds with HIF-2a block. SaOS-2 split-luciferase Mdm2/MdmX complementation, luminescence. inhibition, % at 8 µM. 740 compounds, 99% hits. AID 504601;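 active = mean inhibition of the luminescence signal across two replicates at or above 26 percent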
# HIF-2a conf: HIF-2a inhibition, single concentration confirmation; 1,800 compounds, 56% hits; 786-0 RCC cells, HIF-2a luciferase reporter luminescence, overnight; inhibition, % at 18.8 µM; shares compounds with HIF-2a block;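 active = mean inhibition across four replicates of at least 40 percent at the single tested concentration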
# HIF-1a cs: inhibits HIF-1a reporter, a counter-screen for HIF-2a inhibitors; shares compounds with HIF-2a block; MiaPaCa-2 HIF-1a luciferase reporter, desferoxamine, overnight; inhibition, % at 18.8 µM; 1,800 compounds, 72% hits; AID 651589;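 active = mean inhibition of the reporter signal across four replicates at the single tested dose of 50% or more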
# Numbers stand for hits; 0 = inactive; - = no result given.
SMILES,HIF-2a block,MITF TRPM1 inh,Peg3 prom inh,CF NFkB inh,KKLEB tox,ABHD5-PLIN5 inh,CF NFkB conf,HIF-2a conf,HIF-1a cs,others
CCOc1ccc(C(=O)Nc2cc(NC(=O)c3ccc(OCC)c(Cl)c3)cc(C(=O)O)c2)cc1Cl,0,0,0,0,0,0,-,-,-,
Cc1onc(-c2ccccc2)c1NC(=O)OC(C)c1cccnc1 (stereo not given),0,-,0,0,0,0,-,-,-,
CC(=O)c1ccc(NC2=C(N3CCOCC3)C(=O)c3ccccc3C2=O)cc1,0,0,0,0,0,0,-,-,-,
NC(=O)c1c(NC(=O)c2ccncc2)sc2c1CCCCCC2,0,0,0,0,0,0,-,-,-,
O=S1(=O)CCN(CCc2ccccc2)CC1,0,-,0,0,0,0,-,-,-,
Cc1cc(NC(=O)c2ccc3c(c2)OCCO3)ccc1NC(=O)c1ccco1,0,0,0,0,0,0,-,-,-,
Cc1cc(NC(=O)c2cc([N+](=O)[O-])ccc2Cl)no1,0,0,0,0,0,0,-,-,-,
Cc1ccc(NC(=O)c2cc(N3C(=O)C=CC3=O)ccc2N2CCOCC2)cc1,69,80,108,0,0,29,-,69,0,ABHD5-PLIN5 conf=51;HNF4 split-luc=98
Cc1cnc(C=O)c2cccc([N+](=O)[O-])c12,0,-,0,83,0,0,65,-,-,
CCN(CC)C(=O)[C@H]1CC(CC(=O)NCc2ccco2)C(=O)N2CCc3c([nH]c4ccc(OC)cc34)[C@]12C (stereo not given in full),0,0,0,0,0,0,-,-,-,
COc1ccc(CNC(=O)Cn2cnc3c(=O)n(C)c(=O)n(C)c32)cc1,42,0,0,0,0,0,-,0,0,
COC(=O)c1ccc2nc(-c3ccco3)c(Cc3ccc(C)cc3)n2c1,0,-,0,0,0,39.0,-,-,-,ABHD5-PLIN5 conf=0;HNF4 split-luc=42.3
O=C(NCc1cccnc1)/C(=C\c1ccc(-c2cccc(Cl)c2)o1)S(=O)(=O)c1ccccc1,98,90,104,70,0,82,77,99,105,ABHD5-PLIN5 conf=97;HNF4 split-luc=88
COc1ccccc1/C=C/C(=O)c1c2c(c(C)[nH]c1=O)CCCC2,73,64,98,54,0,0,51,63,88,Mdm2-MdmX confirm=103
CCOC(=O)N1CCN(C(=O)c2ccc3c(c2)NC(=O)/C(=C\c2ccc(OC)c(OC)c2)S3)CC1,0,0,0,0,0,0,-,-,-,
C=CCNC(=O)/C(C#N)=C/c1ccc(OS(=O)(=O)c2ccc(C)cc2)c(OC)c1,59,0,0,75,0,0,0,46,97,
CCN1CCCC1Cn1cnc2c([nH]c3ccc(OC)cc32)c1=O (stereo not given),0,0,0,0,0,0,-,-,-,
Cc1ccc(NCCCn2ccc(NC(=O)OCc3ccccc3)nc2=O)cc1C,0,0,0,0,0,0,-,-,-,
O=C(CCS(=O)(=O)c1ccccc1)N(CCCN1CCOCC1)c1nc2c(F)cccc2s1,0,0,103.6,93.6,0,0,71.4,-,-,
CCCNC(=O)c1cc2c(c(-c3cccc(-c4ccc(F)cc4)c3)n1)[C@@H](CCO)N(S(=O)C(C)(C)C)C2 (stereo not given in full),0,-,0,0,0,0,-,-,-,
Nc1ncnc(N2CCc3ccccc32)c1[N+](=O)[O-],0,0,0,83,0,0,98,-,-,Mdm2-MdmX confirm=93
O=C(CCS(=O)(=O)c1ccccc1)N(CCCN1CCOCC1)c1nc2ccc(F)cc2s1,0,0,94.3,59.1,0,0,0,-,-,
OCC1CCCN(c2ncnc3scc(-c4ccccc4)c23)C1 (stereo not given),0,0,0,50,0,0,40,-,-,
O=C(C=Cc1ccccc1)CC(c1ccccc1)N1CCOCC1 (stereo not given),70,76,108,94,0,77,0,0,102,ABHD5-PLIN5 conf=100;HNF4 split-luc=95
CCn1cnc2cc(NCc3ccc(OC)cc3)ccc21,0,0,0,0,0,0,-,-,-,
SMILES,HIF-2a block,MITF TRPM1 inh,Peg3 prom inh,CF NFkB inh,KKLEB tox,ABHD5-PLIN5 inh,CF NFkB conf,HIF-2a conf,HIF-1a cs,others
CC(=O)Oc1ccc(-c2ccc(C(=O)OCC(=O)N(C)CC(=O)Nc3ccccc3Cl)cc2)cc1,0,0,0,52,0,0,0,-,-,
CS(=O)(=O)c1ccc(C(=O)OCC(=O)NCc2cccs2)cc1[N+](=O)[O-],83,85,108,90,0,0,43,0,0,
CCOc1ccccc1NC(=O)c1nc(S(=O)(=O)Cc2ccccc2)ncc1Cl,90,78,99,80,0,0,94,99,104,
CC(C)(C)C(=O)/C(=C/c1ccncc1)n1cncn1,93,82,101,75,0,29,83,62,106,ABHD5-PLIN5 conf=51;HNF4 split-luc=48;Mdm2-MdmX confirm=102
Cc1ccc(NC(=O)CN(C)C(=O)Cn2ncc(Cl)c(Cl)c2=O)cc1,97,90,102,68,0,0,0,100,106,
Cc1cc(C)c2nc(N(CCCN(C)C)C(=O)C3=COCCO3)sc2c1,0,0,0,0,0,0,-,-,-,
Cn1nnnc1Sc1ncnc2scc(-c3ccc[nH]3)c12,72,84,0,83,0,42,64,41,100,ABHD5-PLIN5 conf=40;HNF4 split-luc=37
CC(=O)N(C(C)=O)c1ncnc2c1c(-c1ccc(Cl)cc1)nn2C(C)(C)C,0,0,0,0,0,0,-,-,-,
Cn1c(SCC(=O)NCCc2ccccc2)ncc(C(=O)Nc2ccccc2)c1=O,0,0,0,0,0,0,-,-,-,
CCOc1ccccc1NC(=O)CCNC(=O)N1CC(=O)Nc2ccccc21,0,-,0,0,0,0,-,-,-,
C/C(=N\NC(=O)COc1ccccc1-c1ccccc1)c1cccnc1,0,0,0,0,0,0,-,-,-,
COC(=O)C(=Cc1ccccc1[N+](=O)[O-])C(=O)OC,77,0,53,59,0,0,0,72,59,
O=C1CN(C(=O)Cn2ncc(Cl)c(Cl)c2=O)c2ccccc2N1,96,93,103,94,0,0,56,0,106,
CCOc1ccc(C(=O)Nc2ccc(NC(=O)c3ccco3)c(Cl)c2)cc1Cl,0,0,0,0,0,0,-,-,-,
